Test results: PubChem BioAssay AID1159580 (chemical genetic matrix, 2015)
Where “and” joins values, the source holds several entries; their conditions need not be identical. Equal entries are not always repeated. Out of some 5,500 compounds screened, about 2,000 (36%) were called active. Not shown: some 18% with an inconclusive outcome. Rule as the data show it: active = normalized growth mostly below about 0.91 (no sharp cut-off); inconclusive = no clear call, values can overlap the other calls; inactive = mostly above about 0.92. The list shows a part of the results.

Assay: chemical genetic growth profiling, strain panel (AID 1159580);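 also: tested at 20 µM; growth read once vehicle control cultures reached saturation at 30 °C; 1 = growth at the plate median or of vehicle wells; lower values mean less growth of the strain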
Details: S. cerevisiae deletion strains, growth OD

Measured: normalized growth

C[C@]12CCC3c4ccc(O)cc4CCC3C1CCC2=O (stereo partly drawn)
active: locus YDL074C, strain BRE1, active compounds read low 0.766 | locus YDR137W, strain rgp1, active compounds read low 0.682 | locus YDR162C, strain NBP2, active compounds read low 0.761 | locus YDR195W, strain ref2 1.26 [resistant] | locus YDR392W, strain spt3, active compounds read low 0.625
inactive: locus YAL013W, strain DEP1, active compounds read low 0.968 | locus YAL021C, strain ccr4, active compounds read low 1 | locus YAL026C, strain drs2, active compounds read low 0.993 | locus YAL030W, strain snc1, active compounds read low 1.01 | locus YBL061C, strain skt5, active compounds read low 0.999 | locus YBR009C, strain hhf1, active compounds read low 0.953 | locus YBR021W, strain FUR4, active compounds read low 0.875 | locus YBR023C, strain chs3, active compounds read low 1.01 | locus YBR171W, strain sec66, active compounds read low 0.992 | locus YBR229C, strain ROT2, active compounds read low 0.96 | locus YBR231C, strain swc5, active compounds read low 0.975 | locus YBR279W, strain paf1, active compounds read low 0.988 | locus YCL011C, strain gbp2, active compounds read low 1.01 | locus YCL016C, strain dcc1, active compounds read low 1.01 | locus YCL029C, strain bik1, active compounds read low 0.952 | locus YCL061C, strain MRC1, active compounds read low 1.01 | locus YCL069W, strain vba3, active compounds read low 1 | locus YCR088W, strain abp1, active compounds read low 1.01 | locus YDL005C, strain med2, active compounds read low 1.02 | locus YDL035C, strain GPR1, active compounds read low 0.87 | locus YDL040C, strain nat1, active compounds read low 1.01 | locus YDL101C, strain DUN1, active compounds read low 0.987 | locus YDL134C, strain PPH21, active compounds read low 0.901 | locus YDL185W, strain tfp1, active compounds read low 0.96 | locus YDL192W, strain arf1, active compounds read low 0.98 | locus YDR001C, strain nth1, active compounds read low 1.02 | locus YDR069C, strain doa4, active compounds read low 0.993 | locus YDR101C, strain arx1, active compounds read low 0.923 | locus YDR159W, strain sac3, active compounds read low 0.959 | locus YDR297W, strain sur2, active compounds read low 1.01 | locus YDR318W, strain mcm21, active compounds read low 0.967 | locus YDR334W, strain swr1, active compounds read low 1.02 | locus YDR335W, strain msn5, active compounds read low 0.998 | locus YDR388W, active compounds read low 0.987 | locus YDR502C, strain sam2, active compounds read low 0.939 | locus YEL003W, strain gim4, active compounds read low 0.942 | locus YEL037C, strain rad23, active compounds read low 1.01 | locus YEL061C, strain CIN8 (second series), active compounds read low 1 | locus YEL061C, strain CIN8, active compounds read low 0.997 | locus YER015W, strain faa2, active compounds read low 1.01 | locus YER016W, strain bim1, active compounds read low 0.978 | locus YER110C, active compounds read low 0.985 | locus YER111C, strain swi4, active compounds read low 1.02 | locus YER155C, strain BEM2 (second series), active compounds read low 0.905 | locus YER155C, strain BEM2, active compounds read low 1 | locus YER167W, strain BCK2, active compounds read low 1.03 | locus YFR010W, strain ubp6, active compounds read low 1 | locus YGL078C, strain dbp3, active compounds read low 0.969 | locus YGL086W, strain mad1, active compounds read low 0.959 | locus YGL167C, strain pmr1, active compounds read low 1.03 | locus YGL173C, strain kem1, active compounds read low 0.963 | locus YGL227W, strain vid30, active compounds read low 1.03 | locus YGL240W, strain doc1, active compounds read low 0.944 | locus YGL248W, strain PDE1, active compounds read low 0.962 | locus YGL253W, strain hxk2, active compounds read low 0.951 | locus YGR135W, strain pre9, active compounds read low 1.02 | locus YGR252W, strain gcn5, active compounds read low 0.874 | locus YHR013C, strain ard1, active compounds read low 1.01 | locus YHR027C, strain rpn1, active compounds read low 1 | locus YHR030C, strain SLT2, active compounds read low 1.01 and 0.986 | locus YHR079C, strain IRE1 (second series), active compounds read low 0.992 | locus YHR079C, strain IRE1, active compounds read low 0.989 | locus YHR094C, strain hxt1, active compounds read low 0.999 | locus YHR129C, strain ARP1, active compounds read low 1.01 | locus YHR142W, strain chs7, active compounds read low 0.949 | locus YHR200W, strain rpn10, active compounds read low 0.984 | locus YIL066C, strain RNR3, active compounds read low 0.982 | locus YIL073C, strain SPO22, active compounds read low 0.94 | locus YIL125W, strain kgd1, active compounds read low 0.986 | locus YIR030C, strain dcg1, active compounds read low 1.02 | locus YJL092W, strain hpr5, active compounds read low 1.02 | locus YJL095W, strain BCK1 (second series), active compounds read low 1.01 | locus YJL095W, strain BCK1, active compounds read low 0.919 and 0.992 | locus YJL115W, strain asf1, active compounds read low 1.02 | locus YJL129C, strain trk1, active compounds read low 1.03 | locus YJL134W, strain LCB3, active compounds read low 0.992 | locus YJL154C, strain vps35, active compounds read low 1.02 | locus YJL164C, strain tpk1, active compounds read low 0.957 | locus YJL166W, strain qcr8, active compounds read low 0.987 | locus YJL168C, strain set2, active compounds read low 1 | locus YJL187C, strain SWE1 (second series), active compounds read low 0.969 | locus YJL187C, strain SWE1, active compounds read low 1.01 | locus YJR043C, strain POL32, active compounds read low 0.937
